According to the emibetuzumab library of Makowski et al. (2022):
The list shows a part of the results. No count for the full screen is at hand.

B1: VH:VL chains; a variant is named by its letters at X, in order (parent)
chain 1: QVQLVQSGAEVKKPGASVKVSCKASGYTFTDYXMHWVRQAPGQGLEWMGXVNPNXXXTTYNQKFEGRVTMTTDTSTSTAYMELRSLRSDDTAVYYCARXNXLDXWGQGTTVTVSS
chain 2: DIQMTQSPSSLSASVGDRVTITCSVSSSVSSIYLHWYQQKPGKAPKLLIYSTSNLASGVPSRFSGSGSGTDFTLTISSLQPEDFATYYCQVYSGYPLTFGGGTKVEIK

Variants of: B1
Assay: yeast display scFab, FACS + sequencing
Conditions: with MET
Summary of the method: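 A yeast surface library of scFab variants carrying heavy-chain CDR mutations went through two magnetic enrichment rounds on Protein A beads coated with HGFR-Fc, then FACS. For sorting, cells were labelled for 3 h at room temperature with 1 nM HGFR-Fc and anti-Myc in PBSB containing 1% milk, and the top 50% of antigen-positive cells were gated. Input and round-3 sorted populations were deep sequenced in two replicates. A sequence was called an antigen binder if it appeared in both antigen-positive samples and a non-binder if it appeared only in the input.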

| Variant | antigen binding call |
| --- | --- |
| DKEGGYSV | no binding |
| DAKEGSLD | no binding |
| SAAGADWS | no binding |
| YRTADVGV | no binding |
| YRTAGAGV | binds |
| YRTAGSGV | binds |
| FAGGGDLV | no binding |
| VKARGSVD | binds |
| VKAAGSVD | no binding |
| FTETGSVD | no binding |
| VKARGSGD | binds |
| VEGGGSVD | no binding |
| VKGKDSGD | no binding |
| FKARGSVD | binds |
| VEEEGSVD | no binding |
| VKERGSVD | binds |
| VTGTGSGD | no binding |
| VTGTGYVF | no binding |
| FRGKGAAS | binds |
| FRGKGAGY | binds |
| YRGKGAAS | binds |
| FRGKGASS | binds |
| VTGEDDGD | no binding |
| DAKENAGD | no binding |

| Variant | antigen binding call |
| --- | --- |
| VAKEGAWV | no binding |
| VEARNAGA | no binding |
| DEGGTDVA | no binding |
| SAEATDLY | no binding |
| FAKAGFVA | no binding |
| FRGKGAGS | binds |
| FRGKGAVS | binds |
| YRGKGAVS | binds |
| YRRRGALF | binds |
| YRRRGSLF | binds |
| YKEGDSGV chain 1 R87K | no binding |
| FKEGGSAA | no binding |
| SKERGDVA | no binding |
| YKGGDDLA | no binding |
| STGRAALA | no binding |
| SKGRGALA | binds |
| YKGRGALA | binds |
| YAGRGDLA | no binding |
| FKGRGSLA | binds |
| YKGRGSLA | binds |
| VEEEGDWD | no binding |
| YGKGGDLA | no binding |
| YKKGGSLA | binds |
| FKRAGSLA | binds |

| Variant | antigen binding call |
| --- | --- |
| VKGRSDSA | no binding |
| SKGRSSLA | binds |
| DKEEDSLA | no binding |
| SKGRSDGA | no binding |
| VGGTSDWA | no binding |
| SRTGSDVD | no binding |
| SRGRGSVD | binds |
| SRGRGYGD | no binding |
| SGGKNSVD | no binding |
| SRGRGAVD | binds |
| SGEGGAAV | no binding |
| VRGRGALF | binds |
| YRGRGALF | binds |
| VRGRGVSY | no binding |
| YRGRGVLF | binds |
| AARADDWV | no binding |
| FTEEGDGA | no binding |
| DAGEAFSF | no binding |
| AGGGNDGV | no binding |
| FRGRSSAF | binds |
| FRGRGSAF | binds |
| YEERSDAF | no binding |
| SAEGDAAD | no binding |
| DAARGAAA | no binding |

| Variant | antigen binding call |
| --- | --- |
| ARAASAGA | no binding |
| SRARGAAA | binds |
| SRGRGFAA | no binding |
| SRARGAGA | binds |
| SGEGGAGA | no binding |
| SEEGTDWD | no binding |
| VATGDDVD | no binding |
| FKTKNYAD | no binding |
| DKEGGDVV | no binding |
| FTGTGSGA | no binding |
| FRGESAGA | binds |
| FRGESAAA | binds |
| FRGESSGA | binds |
| FRGRDYGA | no binding |
| YAAGSDVY | no binding |
| DGGKNDGD | no binding |
| DGTGGAGA | no binding |
| DTGGDAGV | no binding |
| DATGGDVV | no binding |
| FTEEGDGV | no binding |
| YRAKSSGV | binds |
| YAEESSGV | no binding |
| YRAGSSGV | binds |
| YRAESSGV | binds |

| Variant | antigen binding call |
| --- | --- |
| VAGAGDVV | no binding |
| FARKSFGS | no binding |
| YRRRGSVA | binds |
| YAKRGSWA | no binding |
| YRRRGSSA | binds |
| YRKRGSSA | binds |
| DEGGTSLD | no binding |
| YKAGDAGD | binds |
| VTAGDAGD | no binding |
| YKARGAAD | binds |
| YKGKGDAD | no binding |
| YKAKGAGD | binds |
| YKAEDVGD | no binding |
| VEAGDAGD | no binding |
| YKAKGAAD | binds |
| FAEGDDVV | no binding |
| ARAKTSWV | no binding |
| FRKAAVAV | no binding |
| ARAAGDWV | no binding |
| FTTGGSAV chain 1 M48I | no binding |
| AEAGDAVV | no binding |
| FRGRGSLV | binds |
| ARARGSWV | binds |
| FRKRGSAV | binds |

| Variant | antigen binding call |
| --- | --- |
| ARAGGSVV | binds |
| AEERDSVV | no binding |
| SEARSYLV | no binding |
| SEARSDVD | no binding |
| FRGRDVAV | no binding |
| FRARGSWV | binds |
| FTKAASWV | no binding |
| FRGRGSAV | binds |
| FRGRGSVV | binds |
| FRGRGSWV | binds |
| DAGTGAGD | no binding |
| SETTDDAV | no binding |
| SEARSSLV | no binding |
| YRRGSSSA | binds |
| DRRGDSSA | no binding |
| YRRKGSSA | binds |
| FRRGGASA | binds |
| YAEESSSA | no binding |
| FARGGYVA | no binding |
| DRREDSSA | no binding |
| YRRGDSSA | binds |
| VAAKSAAA chain 1 R38K | no binding |
| ATGGDDWF | no binding |
| VEGGGDWS | no binding |

| Variant | antigen binding call |
| --- | --- |
| SEARNAGD | no binding |
| VKGRADWA | no binding |
| VTGGSDVY | no binding |
| YRRGGASA | binds |
| FAGGGDGA | no binding |
| FATEGASA | binds |
| DARGGSSA | no binding |
| YRRGGSSA | binds |
| FRGRDFSA | no binding |
| FEETDASA | no binding |
| FAEGDDSA | no binding |
| FRGKDASA | binds |
| STGGDDVY | no binding |
| VAGTGDWD | no binding |
| DTGKDAGD | no binding |
| SETGGDVA | no binding |
| SEARSAVS | no binding |
| SEEASSSA | no binding |
| YTGTSSSA | no binding |
| YRRRDSSA | binds |
| DRGRDSSA | no binding |
| YRRGGSVA | binds |
| VTGGDDVY | no binding |
| YTGGDDVV | no binding |

| Variant | antigen binding call |
| --- | --- |
| YEGGGSSA | no binding |
| FRGRGSSA | binds |
| FKGEGSSA | no binding |
| FRGGGSSA | binds |
| DTGRADWA | no binding |
| DTREGDVD | no binding |
| DGRGDALS | no binding |
| YKRGDDSS | no binding |
| YKRGDSSS | binds |
| YKRGDASS | binds |
| VGTKGDAA | no binding |
| DEGGGSSA | no binding |
| FRGRDDWA | no binding |
| FRGGGAVA | binds |
| FRGGGSAA | binds |
| FRGGGSWA | binds |
| DATGGAVA | no binding |
| FRTGGAVA | binds |
| FRGTGSWA | no binding |
| STGTSDVF | no binding |
| DAKEGDGV | no binding |
| FRGGSSAA | binds |
| FRTRDSAA | binds |
| FRTRDSSS | binds |

| Variant | antigen binding call |
| --- | --- |
| FAEGASSS | no binding |
| DRGGSSAA | no binding |
| AARADSLS | no binding |
| FRGRDFAD | no binding |
| DRGRDDVF | no binding |
| FRGRDDVF | no binding |
| FRGRDSSF | binds |
| FRGRAAVD | binds |
| FRGRDYGF | no binding |
| FRGRDAVF | binds |
| FRGRDYGD | no binding |
| FRGRDAVD | binds |
| SAEKDDGS | no binding |
| DARGGAGA | no binding |
| VGEKGDGV | no binding |
| SEKEGDAA | no binding |
| SRGRGFVA | no binding |
| YRGRGFLV | binds |
| YRGKGFVV | binds |
| YRGRGFVA | binds |
| YRGKGFVA | binds |
| FRGRGFVA | no binding |
